Screening data as filed in PubChem.
KB-3-1 cytotox = kills parental KB-3-1 adenocarcinoma cells | Potency, µM (series often up to 46.1 µM), usual class: cytotoxic | 400,000 compounds, 1.4% hits | KB-3-1 viability, CellTiter-Glo ATP luminescence, 72 h; further: on the % scale 0 is the no-effect control and ±100 the full control effect; nearly all actives have a fitted effect of over 60% in size
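Here the drug-naive KB-3-1 line serves as comparator for MDR sub-line selectivity; cells received compound titrations, 72 h at 37 °C, then CellTiter-Glo readout.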
ELG1 repair inh = blocks ELG1-dependent DNA repair in HEK293T cells; HEK293T ELG1-luciferase reporter, luminescence, 16 h; DNA damage induced by 5-fluorouridine; Potency, µM (top dose mostly 46.1 µM), for the others: top-dose activity change, negative = inhibition, usual class: inhibitors; 330,000 compounds, 2.3% hits; AID 504467; further: on the % scale 0 is the no-effect control and ±100 the full control effect; nearly all actives have a fitted effect of over 55% in size
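DMSO vehicle served as the neutral condition. Each well held 2,000 cells given 5-fluorouridine plus compound; after 16 hr at 37 °C/5% CO2, ONE-Glo was added and luciferase measured 30 min later.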
MCF10A rerep = induces DNA re-replication in MCF 10a normal breast cells; AID 624296; 350,000 compounds, 2.9% hits; MCF 10A DNA re-replication, Hoechst nuclear intensity, 48 h; Potency, µM (highest dose often 46.1 µM), without a hit: top-dose activity, positive = re-replication, usual class: activators; further: % of control where 0% means no effect; nearly all actives have a fitted effect of over 50% in size
KB-V1 cytotox = kills drug-selected multidrug resistant KB-V1 cells. AID 1347076. Potency, µM (doses to about 46.1 µM), usual class: cytotoxic. KB-V1 MDR cells viability, CellTiter-Glo, 72 h. 400,000 compounds, 3.4% hits; further: on the % scale 0 is the no-effect control and ±100 the full control effect; nearly all actives have a fitted effect of over 60% in size
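Cells of the MDR subline KB-V1 are plated, dosed with compound at multiple concentrations, and incubated 72 h at 37 degrees C; CellTiter-Glo is then added and luminescence read after 10 min.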
SW480 rerep = DNA re-replication induction in SW480 cells. Potency, µM (top dose mostly 46.1 µM), inactives show top-dose re-replication activation, hits mostly activators. SW480 DNA re-replication, Hoechst DNA content imaging, 48 h. AID 624297. 340,000 compounds, 1.8% hits; further: % of control where 0% means no effect; nearly all actives have a fitted effect of over 55% in size
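Hoechst fluorescence of nuclei (405 nm excitation, 500-530 nm emission) measured by plate-scanning imager after 48 hr compound exposure at 37 C; re-replication scored as increased number of nuclei with elevated intensity.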
* marks the source's active call; other numbers are inactive results; [ ] = remark or other dose. Hits are enriched below; roughly 8.1% of the tested compounds scored in any of these assays. The call rests on the fitted dose curve; in most records, active means well fitted curve in the direction sought with a large enough effect; inconclusive means small, poorly fitted or top-dose-only effect, or another doubt; inactive means no such curve, though single readings can be large; an effect the other way counts as inactive or inconclusive. Potency means the concentration at half of the fitted maximal effect.

Screening CN1C[C@H](CNC(=O)OCc2ccccc2)C[C@@H]2c3cccc4c3c(cn4C)C[C@H]21 returned KB-3-1 cytotox inactive, ELG1 repair inh -14%, MCF10A rerep 23µM*, KB-V1 cytotox inactive and SW480 rerep 23µM*.
CCOP(=O)(OCC)c1nc(-c2cccc3ccccc23)oc1NCCc1ccc(OC)cc1 was read as KB-3-1 cytotox inconclusive, ELG1 repair inh inconclusive, MCF10A rerep 10µM*, KB-V1 cytotox 5.2µM* and SW480 rerep 21µM*.
For CCC(=NCc1ccco1)c1c(O)n(C2CCCCC2)c(=O)[nH]c1=O the results were KB-3-1 cytotox inactive, ELG1 repair inh inconclusive, MCF10A rerep 23%, KB-V1 cytotox inactive and SW480 rerep 2%.
`COC1CC2C=C(C)C=CC=CC(=O)NC(c3ccccc3)CC=CCCC(O)CC(=O)C2=C1O` (stereo not given) gave KB-3-1 cytotox 5.8µM* and KB-V1 cytotox 5.8µM*.
`CN1CC=C(/C=C/c2ccc(-c3ccccc3)cc2)CC1` gave KB-3-1 cytotox inactive, ELG1 repair inh inconclusive, MCF10A rerep 16µM*, KB-V1 cytotox inactive and SW480 rerep 6%.
CCCC(=O)Nc1ccc(N2CCN(CC)CC2)c(Cl)c1 was read as KB-3-1 cytotox inactive, ELG1 repair inh -1%, MCF10A rerep -10%, KB-V1 cytotox inconclusive and SW480 rerep 5%.
Cc1ccc(C[n+]2c(-c3ccc(C)cc3)cc(-c3ccc(C)cc3)cc2-c2ccc(C)cc2)cc1 was read as KB-3-1 cytotox 5.8µM*, ELG1 repair inh inconclusive, MCF10A rerep 23µM*, KB-V1 cytotox inconclusive and SW480 rerep inconclusive.
CC1CN=C(NCc2ccccc2)S1 (stereo not given) was read as KB-3-1 cytotox inactive, ELG1 repair inh 24%, MCF10A rerep 1%, KB-V1 cytotox inactive and SW480 rerep -2%.
COC(=O)[C@H]1[C@H]2C[C@@H]3c4[nH]c5cc(OC)ccc5c4CCN3C[C@H]2C[C@@H](OC(=O)/C=C/c2cc(OC)c(OC)c(OC)c2)[C@@H]1OC was read as KB-3-1 cytotox inactive, ELG1 repair inh -16%, MCF10A rerep 5.8µM*, KB-V1 cytotox inactive and SW480 rerep 18µM*.
Screening COc1ccc(-[n+]2c(-c3ccccc3)cc(-c3ccc(C)cc3)cc2-c2ccccc2)cc1 returned KB-3-1 cytotox 2.6µM*, ELG1 repair inh 3.7µM*, MCF10A rerep inconclusive, KB-V1 cytotox inactive and SW480 rerep inconclusive.
Screening COCCO[C@H]1CC[C@@]2(C)C(=CCC3C2CC[C@@]2(C)C3CC[C@]2(C)O)C1 (stereo not given in full) returned KB-3-1 cytotox inactive, ELG1 repair inh 18µM*, MCF10A rerep inconclusive, KB-V1 cytotox inconclusive and SW480 rerep inconclusive.
For Oc1c(Br)c(Br)c(Br)c(Br)c1Br the results were KB-3-1 cytotox inactive, ELG1 repair inh -1%, MCF10A rerep inconclusive, KB-V1 cytotox inactive and SW480 rerep -19%.
For O=C(NCc1ccc(C(=O)N2CCC3(CC2)OCCO3)cc1)c1cccc(Br)c1 the results were KB-3-1 cytotox inactive, ELG1 repair inh inconclusive, MCF10A rerep 1%, KB-V1 cytotox inactive and SW480 rerep -4%.
Screening CC(C)(C)n1ncc2c(=O)n(Cc3cccc(Cn4cnc5c(cnn5C(C)(C)C)c4=O)c3F)cnc21 returned KB-3-1 cytotox inconclusive, ELG1 repair inh 8.2µM*, MCF10A rerep -12%, KB-V1 cytotox inconclusive and SW480 rerep 3%[9.22 µM].
Screening CC[C@H](C)[C@@H](C(=O)N1CCCC1c1nccs1)N(C)C(=O)[C@H](CC(C)C)N(C)C(=O)[C@H](Cc1ccc(OC)cc1)N(C)C(=O)/C=C(\C)OC (stereo not given in full) returned KB-3-1 cytotox inactive, ELG1 repair inh inconclusive, MCF10A rerep inconclusive, KB-V1 cytotox inactive and SW480 rerep 21µM*.
For COc1ccc(C(=O)NCc2cc3ccccc3n2C)cc1 the results were KB-3-1 cytotox inactive, ELG1 repair inh inconclusive, MCF10A rerep -6%, KB-V1 cytotox inactive and SW480 rerep -4%.
Screening CN1C(=O)C(C2c3ccccc3C(=O)N2Cc2ccccc2)C(=O)N(C)C1=O (stereo not given) returned KB-3-1 cytotox inactive, ELG1 repair inh 8%, MCF10A rerep -13%, KB-V1 cytotox inactive and SW480 rerep 1%.
